Experimental findings from PubChem BioAssay AID1159580 (chemical genetic matrix, 2015) are described below.

Molecules are shown by their SMILES. The whole screen tested about 5,500 compounds, of which about 2,000 (36%) were called active. Another 18% or so got no clear call; they are omitted. The list shows a part of the results. Values without a mark were called inactive. Cut-off read from the data, not from the text of the source: active = normalized growth mostly below about 0.91 (no sharp cut-off); inconclusive = no clear call, values can overlap the other calls; inactive = mostly above about 0.92.

This assay can be described thus: chemical genetic growth profiling, strain panel (AID 1159580).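 Note: tested at 20 µM; growth read once vehicle control cultures reached saturation at 30 °C; 1 = growth at the plate median or of vehicle wells; lower values mean less growth of the strain.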 To be noted: S. cerevisiae deletion strains, growth OD.

Turning to `CC(=O)SCC[N+](C)(C)C`, the normalized growth runs as follows: (locus YAL040C, strain CLN3, hits give low values) 1.12 [resistant] (active); (locus YER002W, strain NOP16, hits give low values) 1.04; (locus YNL175C, strain NOP13, hits give low values) 1.02; (locus YNL197C, strain WHI3, hits give low values) 1.02; (locus YNL224C, strain SQS1, hits give low values) 0.972; (locus YOR083W, strain WHI5 (second series), hits give low values) 0.982. The normalized growth (locus YPL055C, strain LGE1, hits give low values) is 1.01.
